Data reported in the supplement of paper PMC9925115.
Where a name gives a salt, the structure may show the parent alone. ± gives the uncertainty stated by the source.

System: FLX1
Experiment: cell viability z-score within plate (CellTiter-Glo), mean of 3 biological replicates; higher = higher viability relative to plate (less growth inhibition)
Conditions: 2 µM; time (hr): 120
Procedure: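 FLX1 fibrolamellar carcinoma cells (DNAJB1-PRKACA fusion), 600 cells/well in 384-well plates, treated with a Selleck kinase inhibitor library (L1200) at 2 uM for 5 days (120 hr); viability by CellTiter-Glo. A z-score was computed within each plate and averaged over three biological replicates.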

Compound	cell viability z-score within plate
COc1cc(F)c(F)c(Nc2ccc(I)cc2F)c1NS(=O)(=O)C1(C[C@H](O)CO)CC1 [Refametinib (RDEA119, Bay 86-9766)]	-1.34 ± 1.7
Cc1cc(F)c(Nc2ncnc3cc(OCc4ccccc4)ccc23)cc1O	-0.328 ± 0.22
COc1ccc(-c2nc(N3CCOCC3)c3sc(CN(C)c4ncc(C(=O)NO)cn4)cc3n2)cn1	-0.258 ± 0.92
CN(C)Cc1cccc(N=C(c2ccccc2)c2c(O)[nH]c3cc(C(=O)N(C)C)ccc23)c1	0.69 ± 0.34
Nc1nc(Nc2ccc(S(N)(=O)=O)cc2)nn1C(=O)c1c(F)cccc1F	-2.24 ± 0.22
CN1CCN(c2nc(C3=C(c4c[nH]c5ccccc45)C(=O)NC3=O)c3ccccc3n2)CC1 [Sotrastaurin]	0.764 ± 0.47
CN1CC[C@H](c2c(O)cc(O)c3c(=O)cc(-c4ccccc4Cl)oc23)[C@H](O)C1 [Flavopiridol HCl]	0.894 ± 0.42
CCOc1cc(N2CCC(O)CC2)ccc1Nc1ncc2c(n1)N(C)c1ccccc1C(=O)N2C	0.413 ± 1.6
CNC(=O)c1nn(C)c2c1C(C)(C)Cc1cnc(Nc3ccc(N4CCN(C)CC4)cc3)nc1-2	0.949 ± 0.33
O=C(NC(NC(=S)Nc1ccc(F)c([N+](=O)[O-])c1)C(Cl)(Cl)Cl)C(c1ccccc1)c1ccccc1 (stereo unspecified)	0.309 ± 0.51
CCOc1cc2ncc(C#N)c(Nc3ccc(F)c(Cl)c3)c2cc1NC(=O)/C=C/CN(C)C [Pelitinib (EKB-569)]	-1.38 ± 0.64
Cc1cc(Nc2nc(N[C@@H](C)c3ccc(F)cc3)c(C#N)cc2F)n[nH]1	0.513 ± 0.61
N[C@@H]1CCCN(c2c(/C=C3\SC(=O)NC3=O)cccc2-c2ccccc2)C1	0.166 ± 0.49

System: FLX1 + dox-induced PRKAR1A G325D
Experiment: difference in log2 fold change of viability vs plate median (dox-induced PRKAR1A G325D minus uninduced); higher = compound less effective when PKA is inhibited
Conditions: concentration: not stated (2 or 5 uM); 5 days
Procedure: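 For each plate a log2 fold change vs the plate median was derived, and the values without dox were subtracted from those with dox, averaged over three biological replicates.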

Compound	difference in log2 fold change of viability
CCCS(=O)(=O)Nc1ccc(F)c(C(=O)c2c[nH]c3ncc(-c4ccc(Cl)cc4)cc23)c1F [Vemurafenib (PLX4032, RG7204)]	0.336
COc1cccc2cc(-c3nc([C@H]4CC[C@H](C(=O)O)CC4)n4ncnc(N)c34)[nH]c12	0.812
CNC(=O)Nc1ccc(-c2nc(N3CC4CCC(C3)O4)c3cnn(C4CCC5(CC4)OCCO5)c3n2)cc1	1.48
COc1cc(Nc2ncc(F)c(Nc3ccc4c(n3)NC(=O)C(C)(C)O4)n2)cc(OC)c1OC [R406 (free base)]	-0.334
O=S(=O)(c1cccc2cnccc12)N1CCCNCC1 [Fasudil (HA-1077) HCl]	-0.15
O=c1ccc2ccc(O)c(O)c2o1 [Daphnetin]	-0.062
CCN1CCN(Cc2ccc(-c3cc4c(N[C@H](C)c5ccccc5)ncnc4[nH]3)cc2)CC1	-0.338
COc1cc2c(Oc3ccc4[nH]c(C)cc4c3F)ncnc2cc1OCCCN1CCCC1 [Cediranib (AZD2171)]	0.58
O=C(/C=C/c1ccc2ccccc2n1)c1ccncc1	-0.467
Cc1nc(N)sc1-c1ccnc(Nc2ccc(N3CCOCC3)cc2)n1	0.455
Cc1ccc(-n2nc(C(C)(C)C)cc2NC(=O)Nc2ccc(OCCN3CCOCC3)c3ccccc23)cc1 [Doramapimod (BIRB 796)]	0.496
CNc1nc(Nc2cnn([C@H]3CCN(C4COC4)C[C@@H]3F)c2Cl)ncc1C(F)(F)F	-0.177
Cn1c(=O)c(F)c(Nc2ccc(I)cc2F)c2c(=O)n(C[C@@H](O)CO)cnc21	-1.3
CCn1c(N)c(C(=O)NC)c(=O)c2ccc(C#CC(C)(O)COC)nc21 (stereo unspecified)	0.0292
NC1(Cc2ccc(Cl)cc2)CCN(c2ncnc3[nH]ccc23)CC1	0.655
FC(F)(F)c1ccc(/C=C/c2nc(COc3ccc(CCCCn4ccnn4)cc3)co2)cc1 [Mubritinib (TAK 165)]	0.102
Cc1cc(N2CCOCC2)cc2[nH]c(-c3c(NC[C@@H](O)c4cccc(Cl)c4)cc[nH]c3=O)nc12	-1.17
OCCn1cc(-c2cnc3nnn(Cc4ccc5ncccc5c4)c3n2)cn1	-0.172
C[C@H]1[C@H](C)CC[C@]2(C(=O)O)CC[C@]3(C)C(=CC[C@@H]4[C@@]5(C)C[C@@H](O)[C@H](O)[C@@](C)(CO)[C@@H]5CC[C@]43C)[C@H]12 [Asiatic Acid]	-0.0847
O=c1c(-c2ccc(O)cc2)coc2cc(O)cc(O)c12 [Genistein]	0.126
O=C(Cc1ccc(-c2ccc(OCCN3CCOCC3)cc2)cn1)NCc1ccccc1	0.213
O=c1ncn2nc(Sc3ccc(F)cc3F)ccc2c1-c1c(Cl)cccc1Cl	2.06
CC[C@H](Nc1ncnc2[nH]cnc12)c1nc2cccc(F)c2c(=O)n1-c1ccccc1 [Idelalisib (CAL-101, GS-1101)]	0.00653
